Molecules are shown by their SMILES.

Our source for the Inhibition values is ChEMBL document CHEMBL1157539, “Thousands of chemical starting points for antimalarial lead identification” (Nature, 2010).

The first test concerns Plasmodium falciparum. Put plainly: GSK_TCMDC: Inhibition of Plasmodium falciparum Dd2 in whole red blood cells, using parasite LDH activity as an index of growth. Test compounds present at 2uM. The test is classed as functional.
Regarding `COc1ccc2nccc([C@@H](O)CN3CCC(NC(=O)c4ccc(CN5CCN(c6cccc(C)c6)CC5C)cc4)CC3)c2c1` (some centres not stated), the Inhibition was determined as 86%.

`CC(C)(C)C1CCC(CC2=C(C(=O)O)c3ccccc3C2=O)CC1` (configuration not stated) displayed an Inhibition of 56%.

The compound `O=C(C1CC1c1ccccc1)N(Cc1ccc(-c2ccc(CNCCc3ccccc3)cc2)cc1)C1CCNCC1.O=C(O)C(F)(F)F` (configuration not stated) registered an Inhibition of 39%.

Regarding `Cn1cc(C2CCN(CCCCNC(=O)c3ccc(-c4ccc(C(F)(F)F)cc4)c(CO)c3)CC2)c2ccccc21`, the Inhibition is on record as 16%.

On to `O=C(/C=C/c1ccc(Cl)c(Cl)c1)NCCCCCN1CCC(NC(=S)Nc2cccc(Cl)c2)CC1`, for which the Inhibition is recorded as 43%.

Regarding `N#Cc1cccc(CN2CCCN(c3ccc(NC(=O)c4cccs4)cc3)CC2)c1.O=C(O)C(F)(F)F`, the Inhibition amounted to 95%.

Consider `CCCNc1nc(NCc2c(C)cccc2C)nc(NC(C)(C)C)n1`, for which the Inhibition is listed as 89%.

As for `CCCNC(=O)Nc1cc2cc(-c3ccc(CN4CCCC4)cc3)ccc2n2c(C)nnc12`, the Inhibition was found to be 11%.

Turning to `CCN1C(=O)C(CC(=O)Nc2cccc(Cl)c2)N(Cc2ccc(OC)c(OC)c2)C1=S` (configuration not stated), the Inhibition came out at 68%.

With `COc1ccc(C(C(=O)NC2CCN(C[C@H](O)c3ccnc4ccc(OC)cc34)CC2)N2CCN(Cc3ccccc3)CC2)cc1` (some centres not stated), the Inhibition was 72%.

Take `CCCCc1cc(NCc2ccncc2)nc(Nc2ccccc2)n1`: the Inhibition was found to be 4%.

`CC(CNC(=O)C(c1cc2ccccc2o1)N1CCN(C(c2ccccc2)c2ccccc2)CC1)c1ccccc1` (configuration not stated): the Inhibition is given as 89%.

The compound `Cc1cc(=O)oc2c1ccc1oc(C(O)c3ccc(Cl)cc3)c(C)c12` (configuration not stated) displayed an Inhibition of 96%.

As for `CCOc1cc(C(=O)Nc2ccc(-c3nc4ccccc4[nH]3)cc2)cc(OCC)c1OCC`, the Inhibition came to 94%.

Turning to `CC(C)C[C@@H]1C(=O)N[C@H](C2Cc3ccccc3C2)C(=O)N1[C@@H](C(=O)O)c1ccc(F)cc1F`, the Inhibition is listed as 0%.

For the compound `Cl.NC1=NC(c2ccccc2)N(c2ccccc2)C(N)=N1` (configuration not stated), the Inhibition amounted to 85%.

Regarding `COc1cc(C)nc2ccc(NC(=O)Nc3ccc4nc(C)cc(OC)c4c3)cc12`, the Inhibition amounted to 83%.

In the case of `COc1ccc2ncc(F)c(CCN3CCC(NCc4cc(Br)c5c(c4)OCCO5)CC3)c2n1.Cl`, the Inhibition is 94%.

Compound `COc1cc(-c2[nH]c(-c3ccc(OCCN(C)C)cc3)cc2-c2ccncc2)ccc1Cl.Cl` had an Inhibition of 33%.

`Cc1nc(-c2ccc(-c3ccc(C(=O)Nc4ccc(-n5ccnc5)c(N5CCN(C)CC5)c4)cc3)c(C)c2)no1` came in with an Inhibition of 100%.

`Fc1ccc2[nH]c(-c3cccc(-c4ccc(CNCc5cnn(-c6ccccc6)n5)cc4)c3)nc2c1.O=C(O)C(F)(F)F` had an Inhibition of 22%.

In the case of `CN(C)CCN1CCN(Cc2ccc(-c3cccc(-c4nc5ccccc5[nH]4)c3)cc2)CC1.O=C(O)C(F)(F)F`, the Inhibition is given as 100%.

`Fc1ccccc1CNc1ncc(-c2ccsc2)c(-c2nccs2)n1` came in with an Inhibition of 71%.

As to `O=C(NCc1ccc(Cl)cc1)c1ccc(C(=O)NCC2CCCN2CC2CCCCC2)cc1.O=C(O)C(F)(F)F` (configuration not stated), the Inhibition stood at 10%.

For the compound `O=C(/C=C/c1ccc(Cl)c(Cl)c1)NC1CCC(CN2CCC(c3coc4ccccc34)CC2)CC1` (configuration not stated), the Inhibition was determined as 41%.

`Cc1cccc2nc(-c3cccc(-c4ccc(CNCCCN5CCCC5=O)cc4)c3)[nH]c12.O=C(O)C(F)(F)F` had an Inhibition of 38%.

The compound `Oc1cccc(-c2nc(-c3cccc(I)c3)c(-c3ccc(-c4nc(-c5cccc(O)c5)[nH]c4-c4cccc(I)c4)cc3)[nH]2)c1` showed an Inhibition of 66%.

The next test deals with HepG2. In words: GSK_TCMDC: Percent inhibition of human HepG2 cell line. Test compounds present at 10uM. In kind it is functional.
As to `O=C(Nc1ccc(Cl)cc1)c1ccc(CN2CCCN(CC3CCCCC3)CC2)cc1.O=C(O)C(F)(F)F`, the Inhibition was found to be 48%.

Take `O=C(Nc1cccc(-c2cccc(-c3nc4cc(C(F)(F)F)ccc4[nH]3)c2)c1)Nc1ccc(F)c(F)c1F`: the Inhibition was 71%.

`Cc1cc(NC(=O)Nc2ccc(Cl)cc2F)c2ccccc2n1`: the Inhibition came out at 10%.

`CC(C)CCNC(=O)C1Cc2c([nH]c3cc(Br)ccc23)C2(CCN(Cc3ccccc3)CC2)N1` (configuration not stated) returned an Inhibition of 10%.

Turning to `CN1C(=CC(=O)NC(=O)c2ccccc2)C(C)(C)c2ccccc21`, the Inhibition is given as 0%.

The compound `Cc1cccc2nc(-c3ccc(-c4cccc(NC(=O)CN5CCN(C)CC5)c4)s3)[nH]c12` had an Inhibition of 7%.

`CC(=O)C=C1CC(=O)N(C[C@@H](O)[C@H]2O[C@@H]3OC(C)(C)O[C@@H]3[C@H]2O)c2ccccc2N1` came in with an Inhibition of 0%.

On to `CO/C(=C\C=C\c1cc2cc(Cl)c(Cl)cc2[nH]1)C(=O)NCCCN1CCN(c2cccc(O)c2)CC1`, for which the Inhibition came out at 46%.

For `N=C(N)NCCCN(Cc1ccccc1)c1ccc(Cl)cc1.O=S(=O)(O)O`, the Inhibition was 0%.

Turning to `O=C(Nc1ccc(C(F)(F)F)cc1)NC1CCN(c2ccnc3ccccc23)CC1.O=C(O)C(F)(F)F`, the Inhibition turned out to be 46%.

The compound `CC(C)C[C@H](NC(=O)c1ccc(OCCN2CCOCC2)cc1)C(=O)N[C@H](/C=N/N(C)C(=O)c1ccccc1)CCc1ccccc1` gave an Inhibition of 8%.

In the case of `Cc1ccc(C(=O)Nc2ccc(Nc3ccnc4cc(-c5ccncc5)ccc34)cc2O)cc1`, the Inhibition is 14%.

`CC(C)CC(C)NC(=O)C1Cc2c([nH]c3ccc(F)cc23)C2(CCN(Cc3ccccc3)CC2)N1` (configuration not stated) came in with an Inhibition of 18%.

Consider `COc1ccc2nccc([C@@H](O)CN3CCC(NC(=O)c4ccc(CN5CCN(c6cccc(C)c6)CC5C)cc4)CC3)c2c1` (some centres not stated), for which the Inhibition was determined as 50%.

`CC(C)(C)C1CCC(CC2=C(C(=O)O)c3ccccc3C2=O)CC1` (configuration not stated): the Inhibition came to 0%.

Regarding `O=C(C1CC1c1ccccc1)N(Cc1ccc(-c2ccc(CNCCc3ccccc3)cc2)cc1)C1CCNCC1.O=C(O)C(F)(F)F` (configuration not stated), the Inhibition was 36%.

`Cn1cc(C2CCN(CCCCNC(=O)c3ccc(-c4ccc(C(F)(F)F)cc4)c(CO)c3)CC2)c2ccccc21` showed an Inhibition of 67%.

For the compound `O=C(/C=C/c1ccc(Cl)c(Cl)c1)NCCCCCN1CCC(NC(=S)Nc2cccc(Cl)c2)CC1`, the Inhibition is reported as 24%.

On to `N#Cc1cccc(CN2CCCN(c3ccc(NC(=O)c4cccs4)cc3)CC2)c1.O=C(O)C(F)(F)F`, for which the Inhibition amounted to 0%.

Compound `CCCNc1nc(NCc2c(C)cccc2C)nc(NC(C)(C)C)n1` returned an Inhibition of 15%.

`CCCNC(=O)Nc1cc2cc(-c3ccc(CN4CCCC4)cc3)ccc2n2c(C)nnc12` had an Inhibition of 67%.

Consider `CCN1C(=O)C(CC(=O)Nc2cccc(Cl)c2)N(Cc2ccc(OC)c(OC)c2)C1=S` (configuration not stated), for which the Inhibition is reported as 13%.

In the case of `COc1ccc(C(C(=O)NC2CCN(C[C@H](O)c3ccnc4ccc(OC)cc34)CC2)N2CCN(Cc3ccccc3)CC2)cc1` (some centres not stated), the Inhibition came to 18%.

For `CCCCc1cc(NCc2ccncc2)nc(Nc2ccccc2)n1`, the Inhibition is listed as 0%.

In the case of `CC(CNC(=O)C(c1cc2ccccc2o1)N1CCN(C(c2ccccc2)c2ccccc2)CC1)c1ccccc1` (configuration not stated), the Inhibition came to 2%.

Turning to `Cc1cc(=O)oc2c1ccc1oc(C(O)c3ccc(Cl)cc3)c(C)c12` (configuration not stated), the Inhibition amounted to 0%.

For the compound `CCOc1cc(C(=O)Nc2ccc(-c3nc4ccccc4[nH]3)cc2)cc(OCC)c1OCC`, the Inhibition came out at 42%.

In the case of `CC(C)C[C@@H]1C(=O)N[C@H](C2Cc3ccccc3C2)C(=O)N1[C@@H](C(=O)O)c1ccc(F)cc1F`, the Inhibition came out at 10%.

With `Cl.NC1=NC(c2ccccc2)N(c2ccccc2)C(N)=N1` (configuration not stated), the Inhibition is 0%.

`COc1cc(C)nc2ccc(NC(=O)Nc3ccc4nc(C)cc(OC)c4c3)cc12` displayed an Inhibition of 79%.

The compound `COc1ccc2ncc(F)c(CCN3CCC(NCc4cc(Br)c5c(c4)OCCO5)CC3)c2n1.Cl` showed an Inhibition of 26%.

Turning to `COc1cc(-c2[nH]c(-c3ccc(OCCN(C)C)cc3)cc2-c2ccncc2)ccc1Cl.Cl`, the Inhibition is on record as 3%.

On to `Cc1nc(-c2ccc(-c3ccc(C(=O)Nc4ccc(-n5ccnc5)c(N5CCN(C)CC5)c4)cc3)c(C)c2)no1`, for which the Inhibition was 34%.

Compound `Fc1ccc2[nH]c(-c3cccc(-c4ccc(CNCc5cnn(-c6ccccc6)n5)cc4)c3)nc2c1.O=C(O)C(F)(F)F` showed an Inhibition of 18%.

`CN(C)CCN1CCN(Cc2ccc(-c3cccc(-c4nc5ccccc5[nH]4)c3)cc2)CC1.O=C(O)C(F)(F)F`: the Inhibition is listed as 25%.

Compound `Fc1ccccc1CNc1ncc(-c2ccsc2)c(-c2nccs2)n1` registered an Inhibition of 11%.

Compound `O=C(NCc1ccc(Cl)cc1)c1ccc(C(=O)NCC2CCCN2CC2CCCCC2)cc1.O=C(O)C(F)(F)F` (configuration not stated) had an Inhibition of 21%.

Consider `O=C(/C=C/c1ccc(Cl)c(Cl)c1)NC1CCC(CN2CCC(c3coc4ccccc34)CC2)CC1` (configuration not stated), for which the Inhibition amounted to 40%.

Consider `Cc1cccc2nc(-c3cccc(-c4ccc(CNCCCN5CCCC5=O)cc4)c3)[nH]c12.O=C(O)C(F)(F)F`, for which the Inhibition was 5%.

For `Oc1cccc(-c2nc(-c3cccc(I)c3)c(-c3ccc(-c4nc(-c5cccc(O)c5)[nH]c4-c4cccc(I)c4)cc3)[nH]2)c1`, the Inhibition is 0%.

As a reminder, the Inhibition is how much of the control response was suppressed. Read a low Inhibition as a weak effect.
